A selection: hits, their analogues and other compounds. The true share with any hit is near 2.6%.
TROY NFkB inh: inhibitors of TROY-dependent NF-kB signaling; Q293 LMP1-TROYcd NF-kB luciferase reporter, 4 h; inhibition, % at 10 µM; hit rate 0.98% among 360,000; AID 1347056;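 active = compounds whose plate-normalised and pattern-corrected inhibition of the luciferase reporter signal at the single screening dose is 50% or more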
EWS-Fli inh: inhibitors of EWS/Fli oncoprotein transcriptional activity | A673 NR0B1-luciferase reporter, viability-normalised | inhibition, % at 12.6 µM | hit rate 0.67% among 350,000 | AID 651661;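 active = mean inhibition of at least 50% after viability correction, with every replicate also passing that limit; inconclusive = mean reaches 50% but only one of two replicates passes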;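 also: firefly luciferase signal divided by Alamar Blue viability fluorescence both relative to DMSO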
TWEAK Fn14 block: TWEAK-Fn14 signaling inhibition. hit rate 2% among 360,000. TWEAK-stimulated Fn14 reporter cells, luciferase luminescence, 8 h. AID 1159606. inhibition, % at 10 µM; in the data active = inhibition above about 50%
LMP1 NFkB inh: reduces LMP1-driven NF-kappaB luciferase signal; LMP1-induced NF-kappaB luciferase reporter cells, luminescence; inhibition, % at 12.5 µM; hit rate 0.69% among 350,000; in the data active = inhibition above about 41%; inconclusive = no clear call, values can overlap the other calls;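 also: 0% = neutral control wells and 100% = reference inhibitor control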
LGR2 inh: blocks bursicon-induced cAMP signaling via Drosophila LGR2; HEK293 LGR2, CRE-luciferase, bursicon-stimulated, 4 h; inhibition, % at 9.99 µM; hit rate 0.35% among 380,000;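 active = drop in luminescence signal, shown as inhibition above about 50% in the replicate tests, limit read from the data, passing the limit was not always enough; inconclusive = probably only some replicates passing the limit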;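 also: agonist challenge used bursicon conditioned medium at about half maximal strength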
* marks the source's active call; other numbers are inactive results; u = inconclusive; x = no result shown.

SMILES	TROY NFkB inh	EWS-Fli inh	TWEAK Fn14 block	LMP1 NFkB inh	LGR2 inh
CCOC(=O)CC/C(C)=N\N=C1\SC(CC(=O)O)C(=O)N1c1ccccc1 (configuration not stated)	-4	-1	-10	44*	-9
CC1=Nc2ccccc2/C1=C/c1nc(-c2ccc(C)s2)oc1O	1	-3	10	-5	10
COc1ccc(/C=C2\SC(=S)N(CCCC(=O)NC34CC5CC(CC(O)(C5)C3)C4)C2=O)cc1	x	32	x	x	x
COc1cc(C(C)=O)ccc1OCC(O)CN1CCN(c2ccccc2)CC1 (configuration not stated)	-10	10	-18	4	-10
COc1ccc(N/C=C2\CCc3ccccc3C2=O)cc1	70*	43	87*	24	81*
CCCC(=O)NC(c1ccc(C)cc1)c1ccc2cccnc2c1O (configuration not stated)	19	x	-5	62*	x
Cc1c(/C=N/NC(=O)CNc2ccccc2)c2ccccn2c1C(=O)c1ccncc1	21	10	62*	1	7
CCCN(C)C[C@@H]1Oc2cc(C#CCOC)ccc2S(=O)(=O)N([C@@H](C)CO)C[C@@H]1C	x	12	x	x	12
O=C1S/C(=C\c2ccc(O)c([N+](=O)[O-])c2)C(=O)N1c1ccccc1Cl	54*	-19	22	-4	0
O=C(NCN1CCN(c2ccccc2F)CC1)c1ccccc1	-14	x	2	-10	x
COc1ccc(NC(=O)N[C@@H]2C=C[C@@H](CC(=O)NC3CCCCC3)O[C@@H]2CO)cc1	x	2	x	x	-3
CN1C(=O)c2cc(NC(=O)c3cccs3)ccc2OC[C@H]2O[C@@H](CC(=O)N3CCCCC3)CC[C@H]21	x	-10	x	x	16
Cc1cc(C(=O)Nc2cccc3c2O[C@@H](CN(C)C)[C@@H](C)CN([C@H](C)CO)C3=O)n(C)n1	x	0	x	x	12
NS(=O)(=O)c1cccc(NC(=O)CSc2nc3nc(-c4cccs4)cc(C(F)(F)F)c3c(=O)[nH]2)c1	8	-8	9	-1	2
COc1cc(/C=N/NC(=O)c2nnn(-c3nonc3N)c2C(C)C)ccc1OCc1ccccc1	37	-25	62*	-4	-3
Cc1ccccc1CS(=O)(=O)c1ncc(Cl)c(C(=O)Nc2ccc(F)cc2)n1	78*	56*	82*	52*	22
c1csc(CCNc2ncnc3sc4c(c23)CCC4)c1	54*	17	61*	5	x
C/C=C/c1cnc2c(c1)C(=O)N([C@@H](C)CO)C[C@H](C)[C@@H](CN(C)C(=O)CCN1CCCCC1)O2	x	-7	x	x	-9
Cc1cc(Sc2nnc(/N=C/N(C)C)s2)c2ccccc2n1	35	5	81*	70*	55*
COc1ccc(C(=O)O/N=C(\N)c2ccc(OC)c(OC)c2)c(OC)c1	-41	x	-6	-13	x
Brc1cc2c(cc1/C=N/Nc1nc3ccccc3s1)OCO2	79*	x	57*	-118	-116
O=S(=O)(N[C@@H]1CC[C@@H](CCn2cc(C3CC3)nn2)O[C@@H]1CO)c1ccc(F)cc1	x	-1	x	x	2
CCCCn1c(=N)n(CC(=O)c2ccc(Br)s2)c2ccccc21	14	63*	-10	-70	36
CCCCN1C2CCCC1CC(NC(=O)C1CCCCC1)C2 (configuration not stated)	-4	x	-5	51*	x
NC(=S)NN=Cc1nccc2c(N)cccc12	-3	-5	12	76*	22
SMILES	TROY NFkB inh	EWS-Fli inh	TWEAK Fn14 block	LMP1 NFkB inh	LGR2 inh
COc1ccc(CN(C)C[C@H]2OCCCC[C@H](C)Oc3ccc(NC(=O)CCC(F)(F)F)cc3C(=O)N([C@@H](C)CO)C[C@H]2C)cc1	x	-2	x	x	11
CC1=C(C(=O)OCCBr)C(c2cccc3ccccc23)NC(=O)N1 (configuration not stated)	6	-5	53*	3	5
CCc1sc(C(=O)Nc2ncccc2O)cc1C	19	x	41	52*	45
C[C@H]1CN([C@@H](C)CO)C(=O)c2cc(NC(=O)Nc3ccccc3)ccc2O[C@H]1CN(C)Cc1ccc(C(=O)O)cc1	x	-11	x	x	8
COc1ccccc1-c1cc(C(F)(F)F)nc(S(=O)(=O)CCCC(=O)N2CCCCC2C)n1 (configuration not stated)	65*	x	83*	0	x
COc1ccc(N2C(=O)CCC2(C#N)c2ccc(OC)cc2)cc1 (configuration not stated)	-4	x	-11	-7	x
Brc1ccc2ncnc(Nc3cccc4ccccc34)c2c1	34	x	61*	-1	18
Cc1nnc(C)c2c(C)n(-c3ccc4ncccc4c3)c(C)c12	52*	-11	1	-1	-14
C(=N\Nc1nc2ccccc2[nH]1)/c1ccncc1	59*	-77	44	-25	-27
